# Assays:
# Assay in all cases: DAPPL (digital affinity profiling via proximity ligation, sequencing); 10 mM Tris-HCl pH 7.5, 50 mM NaCl, 1 mM DTT, 4% glycerol, room temperature, 30 min; GST-TFs on glutathione beads, 16-mer random dsDNA library, 0.1% formaldehyde crosslink after washing; high values mean tight binding
# [1] = biological target: T1, FEV (Homo sapiens, UniProt Q99581 1-238); details: protein: recombinant; tags: N-terminal GST; dsDNA, one strand shown
# T1 sequence: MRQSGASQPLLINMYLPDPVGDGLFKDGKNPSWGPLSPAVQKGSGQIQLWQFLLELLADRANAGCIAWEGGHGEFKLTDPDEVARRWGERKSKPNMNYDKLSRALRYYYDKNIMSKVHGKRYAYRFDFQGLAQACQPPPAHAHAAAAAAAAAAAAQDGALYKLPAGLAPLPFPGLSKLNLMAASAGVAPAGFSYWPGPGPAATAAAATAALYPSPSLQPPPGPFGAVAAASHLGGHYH
# In short: (§1)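 Pools of DNA-barcoded human transcription factors, expressed in yeast as GST fusions on glutathione beads and combined with a tag-only sample, were incubated with 200 nmole of a 16-mer random double-stranded DNA library. Incubation took 30 min at room temperature in Tris/NaCl/DTT/glycerol buffer and was followed by washing, 0.1% formaldehyde crosslinking, proximity ligation (BsaI/T4 ligase, 1 h, 37 °C), PCR amplification and sequencing on an Illumina NextSeq500. Binding signal is the ratio of a hexamer's read frequency for a factor to its frequency for the tag-only sample.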
# [2] = biological target: ETV5 (Homo sapiens, UniProt P41161 1-510); details: protein: recombinant; tags: N-terminal GST; dsDNA, one strand shown
# In short: as §1
# [3] = biological target: HSF1 (Homo sapiens, UniProt Q00613 1-529); details: protein: recombinant; tags: N-terminal GST; chain copies: 3; dsDNA, one strand shown
# In short: as §1
# [4] = biological target: T2, SPIC (Homo sapiens, UniProt Q8N5J4 1-248); details: protein: recombinant; tags: N-terminal GST; dsDNA, one strand shown
# T2 sequence: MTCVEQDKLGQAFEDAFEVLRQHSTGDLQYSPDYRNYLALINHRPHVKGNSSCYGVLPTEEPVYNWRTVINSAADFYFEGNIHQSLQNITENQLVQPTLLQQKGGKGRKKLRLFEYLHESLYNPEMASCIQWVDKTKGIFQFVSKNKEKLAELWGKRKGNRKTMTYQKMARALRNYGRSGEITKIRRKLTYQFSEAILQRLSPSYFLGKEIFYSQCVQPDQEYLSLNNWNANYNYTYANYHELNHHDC
# In short: as §1
# [5] = biological target: ELF4 (Homo sapiens, UniProt Q99607 1-663); details: protein: recombinant; tags: N-terminal GST; dsDNA, one strand shown
# In short: as §1
# [6] = biological target: T3, ELK4 (Homo sapiens, UniProt P28324-2 1-405); details: protein: recombinant; tags: N-terminal GST; dsDNA, one strand shown
# T3 sequence: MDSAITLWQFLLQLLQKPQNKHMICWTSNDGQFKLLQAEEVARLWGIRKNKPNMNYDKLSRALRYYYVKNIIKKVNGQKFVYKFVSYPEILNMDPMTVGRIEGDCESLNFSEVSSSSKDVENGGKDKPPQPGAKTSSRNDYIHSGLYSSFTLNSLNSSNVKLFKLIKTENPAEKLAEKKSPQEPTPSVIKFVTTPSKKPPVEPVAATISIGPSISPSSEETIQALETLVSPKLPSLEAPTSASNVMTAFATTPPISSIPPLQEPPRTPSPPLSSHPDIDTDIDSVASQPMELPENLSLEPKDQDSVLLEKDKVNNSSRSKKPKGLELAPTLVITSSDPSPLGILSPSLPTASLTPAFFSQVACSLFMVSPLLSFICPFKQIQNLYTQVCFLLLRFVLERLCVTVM
# In short: as §1
# [7] = biological target: T4, ETV2 (Homo sapiens, UniProt O00321 1-342); details: protein: recombinant; tags: N-terminal GST; dsDNA, one strand shown
# T4 sequence: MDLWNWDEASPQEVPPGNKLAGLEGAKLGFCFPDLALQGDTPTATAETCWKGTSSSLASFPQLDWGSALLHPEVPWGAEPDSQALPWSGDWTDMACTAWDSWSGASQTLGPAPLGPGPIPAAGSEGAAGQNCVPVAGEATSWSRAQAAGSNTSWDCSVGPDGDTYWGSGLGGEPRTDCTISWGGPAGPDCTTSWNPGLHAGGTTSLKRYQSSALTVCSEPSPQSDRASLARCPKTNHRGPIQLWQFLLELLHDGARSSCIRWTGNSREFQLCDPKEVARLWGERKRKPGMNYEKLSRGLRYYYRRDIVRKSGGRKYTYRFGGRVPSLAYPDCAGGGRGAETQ
# In short: as §1
# [8] = biological target: T5, ELF3 (Homo sapiens, UniProt P78545 1-371); details: protein: recombinant; tags: N-terminal GST; dsDNA, one strand shown
# T5 sequence: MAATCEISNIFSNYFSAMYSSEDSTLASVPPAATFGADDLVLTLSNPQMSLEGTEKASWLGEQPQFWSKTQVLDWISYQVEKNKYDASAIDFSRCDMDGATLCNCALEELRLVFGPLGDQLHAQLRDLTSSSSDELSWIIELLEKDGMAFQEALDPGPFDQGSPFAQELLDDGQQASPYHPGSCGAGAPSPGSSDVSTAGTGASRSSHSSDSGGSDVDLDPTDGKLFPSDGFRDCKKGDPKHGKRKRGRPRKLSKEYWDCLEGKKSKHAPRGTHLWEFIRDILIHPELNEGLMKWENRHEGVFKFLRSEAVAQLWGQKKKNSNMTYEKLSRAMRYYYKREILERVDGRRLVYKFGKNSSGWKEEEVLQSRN
# In short: as §1
# [9] = biological target: CRX (Homo sapiens, UniProt O43186 1-299); details: protein: recombinant; tags: N-terminal GST; dsDNA, one strand shown
# In short: as §1
# [10] = biological target: ETV1 (Homo sapiens, UniProt P50549 1-477); details: protein: recombinant; tags: N-terminal GST; dsDNA, one strand shown
# In short: as §1
# Chain of ETV5 (P41161 whole entry): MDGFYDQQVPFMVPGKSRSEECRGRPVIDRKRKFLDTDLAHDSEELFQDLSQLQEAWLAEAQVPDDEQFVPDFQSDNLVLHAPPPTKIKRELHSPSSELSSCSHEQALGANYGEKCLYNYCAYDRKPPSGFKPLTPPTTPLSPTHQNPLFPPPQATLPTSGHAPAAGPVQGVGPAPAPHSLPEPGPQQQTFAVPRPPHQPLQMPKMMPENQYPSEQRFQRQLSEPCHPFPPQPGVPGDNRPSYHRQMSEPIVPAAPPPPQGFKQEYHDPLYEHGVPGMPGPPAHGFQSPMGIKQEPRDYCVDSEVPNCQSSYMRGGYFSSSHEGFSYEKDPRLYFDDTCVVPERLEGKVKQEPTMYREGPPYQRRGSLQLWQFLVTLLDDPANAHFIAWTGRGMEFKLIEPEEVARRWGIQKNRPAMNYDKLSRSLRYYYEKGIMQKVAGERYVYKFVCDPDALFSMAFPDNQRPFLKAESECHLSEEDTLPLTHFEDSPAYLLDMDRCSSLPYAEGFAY
# Chain of ETV1 (P50549 whole entry): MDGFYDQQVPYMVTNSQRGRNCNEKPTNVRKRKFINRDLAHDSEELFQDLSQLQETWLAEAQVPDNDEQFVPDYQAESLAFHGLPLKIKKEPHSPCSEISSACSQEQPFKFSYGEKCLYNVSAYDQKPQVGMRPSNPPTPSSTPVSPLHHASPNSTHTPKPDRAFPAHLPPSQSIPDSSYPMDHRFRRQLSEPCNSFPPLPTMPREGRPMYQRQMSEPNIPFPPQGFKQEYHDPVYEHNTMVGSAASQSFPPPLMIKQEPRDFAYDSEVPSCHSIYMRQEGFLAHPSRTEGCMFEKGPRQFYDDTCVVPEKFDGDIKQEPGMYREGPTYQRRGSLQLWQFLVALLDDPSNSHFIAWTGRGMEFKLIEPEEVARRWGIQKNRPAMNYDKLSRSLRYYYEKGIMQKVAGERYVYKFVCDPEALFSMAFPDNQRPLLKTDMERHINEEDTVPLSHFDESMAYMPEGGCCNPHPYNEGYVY
# Chain of CRX (O43186 whole entry): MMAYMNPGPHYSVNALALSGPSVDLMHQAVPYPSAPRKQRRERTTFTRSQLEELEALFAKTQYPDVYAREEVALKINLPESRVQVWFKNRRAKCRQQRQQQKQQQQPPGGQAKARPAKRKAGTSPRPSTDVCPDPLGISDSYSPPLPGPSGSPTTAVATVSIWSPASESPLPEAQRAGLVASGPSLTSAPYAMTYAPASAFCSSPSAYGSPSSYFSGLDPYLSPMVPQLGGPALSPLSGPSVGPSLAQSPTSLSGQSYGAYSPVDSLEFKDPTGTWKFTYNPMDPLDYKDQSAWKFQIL
# Chain of HSF1 (Q00613 whole entry): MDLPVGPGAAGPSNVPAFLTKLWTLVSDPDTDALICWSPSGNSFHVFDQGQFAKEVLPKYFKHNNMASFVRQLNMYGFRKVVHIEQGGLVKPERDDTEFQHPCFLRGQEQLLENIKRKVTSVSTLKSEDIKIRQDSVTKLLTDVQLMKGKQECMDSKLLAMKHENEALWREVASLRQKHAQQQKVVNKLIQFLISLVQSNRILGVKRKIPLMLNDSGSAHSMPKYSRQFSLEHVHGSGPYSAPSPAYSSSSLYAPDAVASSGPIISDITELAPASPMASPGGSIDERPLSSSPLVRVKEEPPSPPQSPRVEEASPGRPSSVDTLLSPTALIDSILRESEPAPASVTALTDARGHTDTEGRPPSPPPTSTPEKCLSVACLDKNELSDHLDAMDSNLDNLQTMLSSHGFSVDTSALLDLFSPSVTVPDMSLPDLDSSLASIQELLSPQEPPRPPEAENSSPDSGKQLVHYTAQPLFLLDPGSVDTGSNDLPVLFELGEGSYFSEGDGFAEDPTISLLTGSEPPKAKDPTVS
# Chain of ELF4 (Q99607 whole entry): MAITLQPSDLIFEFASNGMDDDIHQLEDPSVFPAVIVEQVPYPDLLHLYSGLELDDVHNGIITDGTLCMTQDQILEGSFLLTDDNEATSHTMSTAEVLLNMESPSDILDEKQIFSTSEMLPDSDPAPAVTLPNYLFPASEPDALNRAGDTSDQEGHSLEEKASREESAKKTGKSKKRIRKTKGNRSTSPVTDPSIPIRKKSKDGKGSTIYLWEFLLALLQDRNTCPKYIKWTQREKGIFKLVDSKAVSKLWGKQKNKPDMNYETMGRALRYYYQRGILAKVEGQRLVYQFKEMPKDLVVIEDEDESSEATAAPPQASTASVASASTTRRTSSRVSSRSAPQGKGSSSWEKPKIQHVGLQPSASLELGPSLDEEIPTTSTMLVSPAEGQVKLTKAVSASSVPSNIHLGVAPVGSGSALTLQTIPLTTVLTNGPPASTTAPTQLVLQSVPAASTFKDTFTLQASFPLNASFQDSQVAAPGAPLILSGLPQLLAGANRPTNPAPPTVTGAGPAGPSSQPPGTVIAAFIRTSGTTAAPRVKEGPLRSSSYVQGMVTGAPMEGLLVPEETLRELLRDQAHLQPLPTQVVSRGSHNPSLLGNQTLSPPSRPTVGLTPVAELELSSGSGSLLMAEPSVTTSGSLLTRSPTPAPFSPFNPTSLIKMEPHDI
sequence,measurement,setting,value
CGAACC,binding signal,[1],"1.24 fold enrichment (6-mer frequency, TF over GST control)"
same,binding signal,[2],"1.21 fold enrichment (6-mer frequency, TF over GST control)"
same,binding signal,[3],"1.47 fold enrichment (6-mer frequency, TF over GST control)"
same,binding signal,[4],"1.23 fold enrichment (6-mer frequency, TF over GST control)"
same,binding signal,[5],"1.26 fold enrichment (6-mer frequency, TF over GST control)"
same,binding signal,[6],"1.26 fold enrichment (6-mer frequency, TF over GST control)"
same,binding signal,[7],"1.2 fold enrichment (6-mer frequency, TF over GST control)"
same,binding signal,[8],"1.24 fold enrichment (6-mer frequency, TF over GST control)"
same,binding signal,[9],"1.02 fold enrichment (6-mer frequency, TF over GST control)"
same,binding signal,[10],"1.13 fold enrichment (6-mer frequency, TF over GST control)"
